# Where two headings read alike, the source gives them in different places.
# Tests used:
# Conditions in all cases: read-out: apparent Kd, n = 1
# TBK1 = system: TBK1
# TGFBR1 = system: TGFBR1
# TNK1 = system: TNK1
# [1] = compound concentrations:100 nM and 1000 nM (sheet 'Lestaurtinib' of Supplementary Table 1),run:Lestaurtinib_02473_R3,Plate:MR010
# [2] = compound concentrations:100 nM and 1000 nM (sheet 'Lestaurtinib' of Supplementary Table 1),run:Lestaurtinib_02487_R2,Plate:MR012
# [3] = compound concentrations:100 nM and 1000 nM (sheet 'Lestaurtinib' of Supplementary Table 1),run:Lestaurtinib_02496_R2,Plate:MR013
# [4] = compound concentrations:100 nM and 1000 nM (sheet 'Lestaurtinib' of Supplementary Table 1),run:Lestaurtinib_02566_R1,Plate:MR014
# [5] = compound concentrations:100 nM and 1000 nM (sheet 'Lestaurtinib' of Supplementary Table 1),run:Lestaurtinib_02566_R2,Plate:MR014
# [6] = compound concentrations:100 nM and 1000 nM (sheet 'Lestaurtinib' of Supplementary Table 1),run:Lestaurtinib_02584_R3,Plate:MR017
# [7] = compound concentrations:100 nM and 1000 nM (sheet 'Lestaurtinib' of Supplementary Table 1),run:Lestaurtinib_02606_R1,Plate:MR019
# [8] = compound concentrations:100 nM and 1000 nM (sheet 'Lestaurtinib' of Supplementary Table 1),run:Lestaurtinib_02741_R3,Plate:MR023
# [9] = compound concentrations:100 nM and 1000 nM (sheet 'Lestaurtinib' of Supplementary Table 1),run:Lestaurtinib_02752_R2,Plate:MR025
# [10] = compound concentrations:100 nM and 1000 nM (sheet 'Lestaurtinib' of Supplementary Table 1),run:Lestaurtinib_02765_R2,Plate:MR026
# [11] = compound concentrations:100 nM and 1000 nM (sheet 'Lestaurtinib' of Supplementary Table 1),run:Lestaurtinib_02766_R1,Plate:MR027
# [12] = compound concentrations:100 nM and 1000 nM (sheet 'Lestaurtinib' of Supplementary Table 1),run:Lestaurtinib_02766_R3,Plate:MR027
# [13] = compound concentrations:100 nM and 1000 nM (sheet 'Lestaurtinib' of Supplementary Table 1),run:Lestaurtinib_02802_R1,Plate:MR029
# [14] = compound concentrations:100 nM and 1000 nM (sheet 'Lestaurtinib' of Supplementary Table 1),run:Lestaurtinib_02339_R2,Plate:MR001
# [15] = compound concentrations:100 nM and 1000 nM (sheet 'Lestaurtinib' of Supplementary Table 1),run:Lestaurtinib_02339_R3,Plate:MR001
# [16] = compound concentrations:100 nM and 1000 nM (sheet 'Lestaurtinib' of Supplementary Table 1),run:Lestaurtinib_02364_R3,Plate:MR002
# [17] = compound concentrations:100 nM and 1000 nM (sheet 'Lestaurtinib' of Supplementary Table 1),run:Lestaurtinib_02367_R2,Plate:MR003
# [18] = compound concentrations:100 nM and 1000 nM (sheet 'Lestaurtinib' of Supplementary Table 1),run:Lestaurtinib_02437_R3,Plate:MR007
# [19] = compound concentrations:100 nM and 1000 nM (sheet 'Lestaurtinib' of Supplementary Table 1),run:Lestaurtinib_02438_R2,Plate:MR008
substance,measurement,setting,value
Lestaurtinib,potency estimated from few doses,"TBK1; compound concentrations:100 nM and 1000 nM (sheet 'Lestaurtinib' of Supplementary Table 1),run:Lestaurtinib_02473_R2,Plate:MR010",1.37 µM
same,potency estimated from few doses,TBK1; [1],0.851 µM
same,potency estimated from few doses,"TBK1; compound concentrations:100 nM and 1000 nM (sheet 'Lestaurtinib' of Supplementary Table 1),run:Lestaurtinib_02482_R1,Plate:MR011",1.35 µM
same,potency estimated from few doses,"TBK1; compound concentrations:100 nM and 1000 nM (sheet 'Lestaurtinib' of Supplementary Table 1),run:Lestaurtinib_02482_R2,Plate:MR011",1.32 µM
same,potency estimated from few doses,"TBK1; compound concentrations:100 nM and 1000 nM (sheet 'Lestaurtinib' of Supplementary Table 1),run:Lestaurtinib_02487_R1,Plate:MR012",0.95 µM
same,potency estimated from few doses,TBK1; [2],1.51 µM
same,potency estimated from few doses,TBK1; [3],1.24 µM
same,potency estimated from few doses,"TBK1; compound concentrations:100 nM and 1000 nM (sheet 'Lestaurtinib' of Supplementary Table 1),run:Lestaurtinib_02496_R3,Plate:MR013",1.35 µM
same,potency estimated from few doses,TBK1; [4],0.854 µM
same,potency estimated from few doses,TBK1; [5],1.41 µM
same,potency estimated from few doses,"TBK1; compound concentrations:100 nM and 1000 nM (sheet 'Lestaurtinib' of Supplementary Table 1),run:Lestaurtinib_02577_R1,Plate:MR016",0.807 µM
same,potency estimated from few doses,TBK1; [6],1.41 µM
same,potency estimated from few doses,"TBK1; compound concentrations:100 nM and 1000 nM (sheet 'Lestaurtinib' of Supplementary Table 1),run:Lestaurtinib_02601_R1,Plate:MR018",1.21 µM
same,potency estimated from few doses,"TBK1; compound concentrations:100 nM and 1000 nM (sheet 'Lestaurtinib' of Supplementary Table 1),run:Lestaurtinib_02601_R2,Plate:MR018",1.76 µM
same,potency estimated from few doses,"TBK1; compound concentrations:100 nM and 1000 nM (sheet 'Lestaurtinib' of Supplementary Table 1),run:Lestaurtinib_02601_R3,Plate:MR018",1.7 µM
same,potency estimated from few doses,TBK1; [7],1.53 µM
same,potency estimated from few doses,"TBK1; compound concentrations:100 nM and 1000 nM (sheet 'Lestaurtinib' of Supplementary Table 1),run:Lestaurtinib_02624_R1,Plate:MR020",1.91 µM
same,potency estimated from few doses,"TBK1; compound concentrations:100 nM and 1000 nM (sheet 'Lestaurtinib' of Supplementary Table 1),run:Lestaurtinib_02624_R2,Plate:MR020",1.4 µM
same,potency estimated from few doses,"TBK1; compound concentrations:100 nM and 1000 nM (sheet 'Lestaurtinib' of Supplementary Table 1),run:Lestaurtinib_02624_R3,Plate:MR020",1.46 µM
same,potency estimated from few doses,TBK1; [8],1.51 µM
same,potency estimated from few doses,"TBK1; compound concentrations:100 nM and 1000 nM (sheet 'Lestaurtinib' of Supplementary Table 1),run:Lestaurtinib_02748_R2,Plate:MR024",1.31 µM
same,potency estimated from few doses,TBK1; [9],0.837 µM
same,potency estimated from few doses,"TBK1; compound concentrations:100 nM and 1000 nM (sheet 'Lestaurtinib' of Supplementary Table 1),run:Lestaurtinib_02752_R3,Plate:MR025",0.961 µM
same,potency estimated from few doses,TBK1; [10],1.3 µM
same,potency estimated from few doses,TBK1; [11],0.972 µM
same,potency estimated from few doses,TBK1; [12],1.3 µM
same,potency estimated from few doses,"TBK1; compound concentrations:100 nM and 1000 nM (sheet 'Lestaurtinib' of Supplementary Table 1),run:Lestaurtinib_02768_R2,Plate:MR028",1.93 µM
same,potency estimated from few doses,"TBK1; compound concentrations:100 nM and 1000 nM (sheet 'Lestaurtinib' of Supplementary Table 1),run:Lestaurtinib_02768_R3,Plate:MR028",1.33 µM
same,potency estimated from few doses,"TBK1; compound concentrations:100 nM and 1000 nM (sheet 'Lestaurtinib' of Supplementary Table 1),run:Lestaurtinib_02795_R1,Plate:MR022",1.8 µM
same,potency estimated from few doses,"TBK1; compound concentrations:100 nM and 1000 nM (sheet 'Lestaurtinib' of Supplementary Table 1),run:Lestaurtinib_02795_R2,Plate:MR022",1.37 µM
same,potency estimated from few doses,"TBK1; compound concentrations:100 nM and 1000 nM (sheet 'Lestaurtinib' of Supplementary Table 1),run:Lestaurtinib_02795_R3,Plate:MR022",1.7 µM
same,potency estimated from few doses,TBK1; [13],0.976 µM
same,potency estimated from few doses,"TBK1; compound concentrations:100 nM and 1000 nM (sheet 'Lestaurtinib' of Supplementary Table 1),run:Lestaurtinib_02802_R2,Plate:MR029",1.3 µM
same,potency estimated from few doses,"TBK1; compound concentrations:100 nM and 1000 nM (sheet 'Lestaurtinib' of Supplementary Table 1),run:Lestaurtinib_03172_R2,Plate:MR031",1.75 µM
same,potency estimated from few doses,"TBK1; compound concentrations:100 nM and 1000 nM (sheet 'Lestaurtinib' of Supplementary Table 1),run:Lestaurtinib_03260_R1,Plate:MR033",1.46 µM
same,potency estimated from few doses,"TBK1; compound concentrations:100 nM and 1000 nM (sheet 'Lestaurtinib' of Supplementary Table 1),run:Lestaurtinib_03260_R2,Plate:MR033",1.58 µM
same,potency estimated from few doses,"TBK1; compound concentrations:100 nM and 1000 nM (sheet 'Lestaurtinib' of Supplementary Table 1),run:Lestaurtinib_03260_R3,Plate:MR033",1.24 µM
same,potency estimated from few doses,TGFBR1; [14],1.53 µM
same,potency estimated from few doses,TGFBR1; [15],1.42 µM
same,potency estimated from few doses,TGFBR1; [16],1.63 µM
same,potency estimated from few doses,TGFBR1; [17],1.9 µM
same,potency estimated from few doses,"TGFBR1; compound concentrations:100 nM and 1000 nM (sheet 'Lestaurtinib' of Supplementary Table 1),run:Lestaurtinib_02367_R3,Plate:MR003",2.07 µM
same,potency estimated from few doses,"TGFBR1; compound concentrations:100 nM and 1000 nM (sheet 'Lestaurtinib' of Supplementary Table 1),run:Lestaurtinib_02381_R1,Plate:MR004",2.08 µM
same,potency estimated from few doses,"TGFBR1; compound concentrations:100 nM and 1000 nM (sheet 'Lestaurtinib' of Supplementary Table 1),run:Lestaurtinib_02407_R1,Plate:MR005",2.02 µM
same,potency estimated from few doses,"TGFBR1; compound concentrations:100 nM and 1000 nM (sheet 'Lestaurtinib' of Supplementary Table 1),run:Lestaurtinib_02422_R1,Plate:MR006",0.964 µM
same,potency estimated from few doses,"TGFBR1; compound concentrations:100 nM and 1000 nM (sheet 'Lestaurtinib' of Supplementary Table 1),run:Lestaurtinib_02437_R2,Plate:MR007",1.79 µM
same,potency estimated from few doses,TGFBR1; [18],0.176 µM
same,potency estimated from few doses,TGFBR1; [19],1.42 µM
same,potency estimated from few doses,"TGFBR1; compound concentrations:100 nM and 1000 nM (sheet 'Lestaurtinib' of Supplementary Table 1),run:Lestaurtinib_02438_R3,Plate:MR008",1.58 µM
same,potency estimated from few doses,"TGFBR1; compound concentrations:100 nM and 1000 nM (sheet 'Lestaurtinib' of Supplementary Table 1),run:Lestaurtinib_02443_R3,Plate:MR009",1.32 µM
same,potency estimated from few doses,TGFBR1; [1],1.75 µM
same,potency estimated from few doses,"TGFBR1; compound concentrations:100 nM and 1000 nM (sheet 'Lestaurtinib' of Supplementary Table 1),run:Lestaurtinib_02482_R3,Plate:MR011",1.76 µM
same,potency estimated from few doses,TGFBR1; [2],1.4 µM
same,potency estimated from few doses,"TGFBR1; compound concentrations:100 nM and 1000 nM (sheet 'Lestaurtinib' of Supplementary Table 1),run:Lestaurtinib_02496_R1,Plate:MR013",1.53 µM
same,potency estimated from few doses,TGFBR1; [3],1.83 µM
same,potency estimated from few doses,TGFBR1; [4],0.827 µM
same,potency estimated from few doses,TGFBR1; [5],1.31 µM
same,potency estimated from few doses,"TGFBR1; compound concentrations:100 nM and 1000 nM (sheet 'Lestaurtinib' of Supplementary Table 1),run:Lestaurtinib_02566_R3,Plate:MR014",1.34 µM
same,potency estimated from few doses,"TGFBR1; compound concentrations:100 nM and 1000 nM (sheet 'Lestaurtinib' of Supplementary Table 1),run:Lestaurtinib_02577_R3,Plate:MR016",1.82 µM
same,potency estimated from few doses,TGFBR1; [6],1.58 µM
same,potency estimated from few doses,TGFBR1; [7],2.21 µM
same,potency estimated from few doses,"TGFBR1; compound concentrations:100 nM and 1000 nM (sheet 'Lestaurtinib' of Supplementary Table 1),run:Lestaurtinib_02606_R2,Plate:MR019",2.08 µM
same,potency estimated from few doses,TGFBR1; [8],1.35 µM
same,potency estimated from few doses,"TGFBR1; compound concentrations:100 nM and 1000 nM (sheet 'Lestaurtinib' of Supplementary Table 1),run:Lestaurtinib_02748_R1,Plate:MR024",1.42 µM
same,potency estimated from few doses,"TGFBR1; compound concentrations:100 nM and 1000 nM (sheet 'Lestaurtinib' of Supplementary Table 1),run:Lestaurtinib_02748_R3,Plate:MR024",1.75 µM
same,potency estimated from few doses,TGFBR1; [9],1.6 µM
same,potency estimated from few doses,TGFBR1; [10],2.02 µM
same,potency estimated from few doses,TGFBR1; [11],1.36 µM
same,potency estimated from few doses,TGFBR1; [12],1.57 µM
same,potency estimated from few doses,TGFBR1; [13],1.54 µM
same,potency estimated from few doses,"TGFBR1; compound concentrations:100 nM and 1000 nM (sheet 'Lestaurtinib' of Supplementary Table 1),run:Lestaurtinib_02896_R3,Plate:MR030",0.95 µM
same,potency estimated from few doses,"TGFBR1; compound concentrations:100 nM and 1000 nM (sheet 'Lestaurtinib' of Supplementary Table 1),run:Lestaurtinib_03172_R1,Plate:MR031",1.54 µM
same,potency estimated from few doses,"TGFBR1; compound concentrations:100 nM and 1000 nM (sheet 'Lestaurtinib' of Supplementary Table 1),run:Lestaurtinib_03172_R3,Plate:MR031",1.58 µM
same,potency estimated from few doses,"TGFBR1; compound concentrations:100 nM and 1000 nM (sheet 'Lestaurtinib' of Supplementary Table 1),run:Lestaurtinib_03252_R1,Plate:MR032",1.33 µM
same,potency estimated from few doses,"TGFBR1; compound concentrations:100 nM and 1000 nM (sheet 'Lestaurtinib' of Supplementary Table 1),run:Lestaurtinib_03252_R2,Plate:MR032",1.59 µM
same,potency estimated from few doses,"TNK1; compound concentrations:100 nM and 1000 nM (sheet 'Lestaurtinib' of Supplementary Table 1),run:Lestaurtinib_02339_R1,Plate:MR001",0.22 µM
same,potency estimated from few doses,TNK1; [14],0.0935 µM
same,potency estimated from few doses,TNK1; [15],0.256 µM
same,potency estimated from few doses,"TNK1; compound concentrations:100 nM and 1000 nM (sheet 'Lestaurtinib' of Supplementary Table 1),run:Lestaurtinib_02364_R2,Plate:MR002",0.213 µM
same,potency estimated from few doses,TNK1; [16],0.19 µM
same,potency estimated from few doses,"TNK1; compound concentrations:100 nM and 1000 nM (sheet 'Lestaurtinib' of Supplementary Table 1),run:Lestaurtinib_02367_R1,Plate:MR003",0.191 µM
same,potency estimated from few doses,TNK1; [17],0.208 µM
same,potency estimated from few doses,"TNK1; compound concentrations:100 nM and 1000 nM (sheet 'Lestaurtinib' of Supplementary Table 1),run:Lestaurtinib_02407_R3,Plate:MR005",0.213 µM
same,potency estimated from few doses,"TNK1; compound concentrations:100 nM and 1000 nM (sheet 'Lestaurtinib' of Supplementary Table 1),run:Lestaurtinib_02422_R3,Plate:MR006",0.075 µM
same,potency estimated from few doses,TNK1; [18],0.0158 µM
same,potency estimated from few doses,TNK1; [19],0.0654 µM

# Source: article PMC11062922 (Nature Chemical Biology, 2023)
